Source: PubChem BioAssay AID1159580 (chemical genetic matrix, 2015)
Several values for one entry are separate records, joined by “and”; a condition that tells them apart may be missing. Equal entries are not always repeated. Hit rate of the full screen: of about 5,500 compounds, about 2,000 (36%) were called active. Inconclusive results (about 18%) are left out. Rule as the data show it: active = normalized growth mostly below about 0.91 (no sharp cut-off); inconclusive = no clear call, values can overlap the other calls; inactive = mostly above about 0.92. Some of the results follow. The source holds several records for some structures; these can differ, active in one and inactive in another.

Test: chemical genetic growth profiling, strain panel (AID 1159580);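 also: tested at 20 µM; growth read once vehicle control cultures reached saturation at 30 °C; 1 = growth at the plate median or of vehicle wells; lower values mean less growth of the strain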
Conditions: growth OD

Measured: normalized growth

Cc1nc2sccn2c(=O)c1CCN1CCC(=C(c2ccc(F)cc2)c2ccc(F)cc2)CC1
0.732 (active) and 0.816 (inactive): S. cerevisiae deletion strains, locus YNL153C, strain GIM3, stronger effect = lower value
0.802 (active) and 0.999 (inactive): S. cerevisiae deletion strains, locus YDR150W, strain NUM1, stronger effect = lower value
0.206 (active) and 1.03 (inactive): S. cerevisiae deletion strains, locus YMR307W, strain GAS1, stronger effect = lower value
0.65 (active) and 0.981 (inactive): S. cerevisiae deletion strains, locus YHR030C, strain SLT2, stronger effect = lower value
0.637 (active) and 1.1 (inactive): S. cerevisiae deletion strains, locus YNL128W, strain TEP1, stronger effect = lower value
inactive: S. cerevisiae deletion strains, locus YAL040C, strain CLN3, stronger effect = lower value 1 | S. cerevisiae deletion strains, locus YBR229C, strain ROT2, stronger effect = lower value 0.992 | S. cerevisiae deletion strains, locus YCL061C, strain MRC1 (second series), stronger effect = lower value 1 | S. cerevisiae deletion strains, locus YDL185W, strain tfp1, stronger effect = lower value 1.01 | S. cerevisiae deletion strains, locus YDR101C, strain arx1, stronger effect = lower value 0.945 | S. cerevisiae deletion strains, locus YDR363W, strain ESC2, stronger effect = lower value 1.01 | S. cerevisiae deletion strains, locus YER110C, stronger effect = lower value 1 | S. cerevisiae deletion strains, locus YGL078C, strain dbp3, stronger effect = lower value 1 | S. cerevisiae deletion strains, locus YHR079C, strain IRE1, stronger effect = lower value 0.959 | S. cerevisiae deletion strains, locus YHR094C, strain hxt1, stronger effect = lower value 1 | S. cerevisiae deletion strains, locus YIL125W, strain kgd1, stronger effect = lower value 1 | S. cerevisiae deletion strains, locus YJL134W, strain LCB3, stronger effect = lower value 1.01 | S. cerevisiae deletion strains, locus YJL168C, strain set2, stronger effect = lower value 0.998 | S. cerevisiae deletion strains, locus YJR066W, strain TOR1, stronger effect = lower value 0.965 | S. cerevisiae deletion strains, locus YKL009W, strain mrt4, stronger effect = lower value 0.967 | S. cerevisiae deletion strains, locus YKL068W, stronger effect = lower value 0.999 | S. cerevisiae deletion strains, locus YKL085W, strain MDH1 (second series), stronger effect = lower value 0.992 | S. cerevisiae deletion strains, locus YKL085W, strain MDH1, stronger effect = lower value 0.992 | S. cerevisiae deletion strains, locus YLR102C, strain apc9, stronger effect = lower value 0.999 | S. cerevisiae deletion strains, locus YLR113W, strain HOG1, stronger effect = lower value 0.979 | S. cerevisiae deletion strains, locus YLR371W, strain rom2, stronger effect = lower value 0.978 | S. cerevisiae deletion strains, locus YML124C, strain tub3, stronger effect = lower value 1 | S. cerevisiae deletion strains, locus YMR078C, strain ctf18, stronger effect = lower value 1 | S. cerevisiae deletion strains, locus YNL183C, strain NPR1, stronger effect = lower value 0.935 | S. cerevisiae deletion strains, locus YNL250W, strain rad50, stronger effect = lower value 0.988 | S. cerevisiae deletion strains, locus YNL271C, strain bni1, stronger effect = lower value 0.992 | S. cerevisiae deletion strains, locus YNL298W, strain CLA4, stronger effect = lower value 0.999 | S. cerevisiae deletion strains, locus YOL012C, strain htz1 0.498 | S. cerevisiae deletion strains, locus YOL147C, strain pex11, stronger effect = lower value 0.984 | S. cerevisiae deletion strains, locus YOR083W, strain WHI5 (second series), stronger effect = lower value 0.985 | S. cerevisiae deletion strains, locus YOR136W, strain idh2, stronger effect = lower value 0.94 | S. cerevisiae deletion strains, locus YOR144C, strain elg1, stronger effect = lower value 1.01 | S. cerevisiae deletion strains, locus YOR231W, strain MKK1, stronger effect = lower value 0.999 | S. cerevisiae deletion strains, locus YOR316C, strain cot1, stronger effect = lower value 0.996 | S. cerevisiae deletion strains, locus YPL256C, strain CLN2, stronger effect = lower value 0.962 | S. cerevisiae deletion strains, locus YPR119W, strain clb2, stronger effect = lower value 1.01 | S. cerevisiae deletion strains, locus YPR141C, strain kar3, stronger effect = lower value 0.997
active: S. cerevisiae deletion strains, locus YBR021W, strain FUR4, stronger effect = lower value 0.338 | S. cerevisiae deletion strains, locus YCL029C, strain bik1, stronger effect = lower value 0.885 | S. cerevisiae deletion strains, locus YDL035C, strain GPR1, stronger effect = lower value 0.536 | S. cerevisiae deletion strains, locus YDL074C, strain BRE1, stronger effect = lower value 0.395 | S. cerevisiae deletion strains, locus YDL101C, strain DUN1, stronger effect = lower value 0.758 | S. cerevisiae deletion strains, locus YDL134C, strain PPH21, stronger effect = lower value 0.404 | S. cerevisiae deletion strains, locus YDL192W, strain arf1, stronger effect = lower value 0.844 | S. cerevisiae deletion strains, locus YDR162C, strain NBP2, stronger effect = lower value 0.0773 | S. cerevisiae deletion strains, locus YDR318W, strain mcm21, stronger effect = lower value 0.865 | S. cerevisiae deletion strains, locus YDR388W, stronger effect = lower value 0.222 | S. cerevisiae deletion strains, locus YDR502C, strain sam2, stronger effect = lower value 0.832 | S. cerevisiae deletion strains, locus YEL061C, strain CIN8, stronger effect = lower value 0.672 | S. cerevisiae deletion strains, locus YER002W, strain NOP16, stronger effect = lower value 1.21 [resistant] | S. cerevisiae deletion strains, locus YER155C, strain BEM2, stronger effect = lower value 0.897 | S. cerevisiae deletion strains, locus YER167W, strain BCK2, stronger effect = lower value 0.692 | S. cerevisiae deletion strains, locus YGL086W, strain mad1, stronger effect = lower value 0.808 | S. cerevisiae deletion strains, locus YGL248W, strain PDE1, stronger effect = lower value 0.511 | S. cerevisiae deletion strains, locus YGR078C, strain PAC10, stronger effect = lower value 0.695 | S. cerevisiae deletion strains, locus YGR135W, strain pre9, stronger effect = lower value 0.683 | S. cerevisiae deletion strains, locus YGR252W, strain gcn5, stronger effect = lower value 0.487 | S. cerevisiae deletion strains, locus YHR079C, strain IRE1 (second series), stronger effect = lower value 0.902 | S. cerevisiae deletion strains, locus YHR200W, strain rpn10, stronger effect = lower value 0.914 | S. cerevisiae deletion strains, locus YIL066C, strain RNR3, stronger effect = lower value 0.571 | S. cerevisiae deletion strains, locus YIL073C, strain SPO22, stronger effect = lower value 0.279 | S. cerevisiae deletion strains, locus YIR030C, strain dcg1, stronger effect = lower value 0.917 | S. cerevisiae deletion strains, locus YJL187C, strain SWE1 (second series), stronger effect = lower value 0.547 | S. cerevisiae deletion strains, locus YJR043C, strain POL32, stronger effect = lower value 0.69 | S. cerevisiae deletion strains, locus YKL190W, strain CNB1, stronger effect = lower value 0.604 | S. cerevisiae deletion strains, locus YKR001C, strain vps1, stronger effect = lower value 0.139 | S. cerevisiae deletion strains, locus YLR039C, strain RIC1, stronger effect = lower value 0.303 | S. cerevisiae deletion strains, locus YLR058C, strain SHM2, stronger effect = lower value 0.613 | S. cerevisiae deletion strains, locus YLR262C, strain YPT6, stronger effect = lower value 0.289 | S. cerevisiae deletion strains, locus YLR268W, strain sec22, stronger effect = lower value 0.624 | S. cerevisiae deletion strains, locus YLR330W, strain CHS5, stronger effect = lower value 0.833 | S. cerevisiae deletion strains, locus YLR342W, strain FKS1 (second series), stronger effect = lower value 0.56 | S. cerevisiae deletion strains, locus YLR418C, strain cdc73, stronger effect = lower value 0.451 | S. cerevisiae deletion strains, locus YML016C, strain PPZ1, stronger effect = lower value 0.65 | S. cerevisiae deletion strains, locus YML032C, strain rad52, stronger effect = lower value 0.825 | S. cerevisiae deletion strains, locus YMR223W, strain ubp8, stronger effect = lower value 0.816 | S. cerevisiae deletion strains, locus YNL067W, strain RPL9B, stronger effect = lower value 0.72 | S. cerevisiae deletion strains, locus YNL175C, strain NOP13, stronger effect = lower value 1.28 [resistant] | S. cerevisiae deletion strains, locus YNL197C, strain WHI3, stronger effect = lower value 1.19 [resistant] | S. cerevisiae deletion strains, locus YNL233W, strain BNI4, stronger effect = lower value 0.573 | S. cerevisiae deletion strains, locus YNL307C, strain MCK1, stronger effect = lower value 0.863 | S. cerevisiae deletion strains, locus YNL322C, strain KRE1, stronger effect = lower value 0.67 | S. cerevisiae deletion strains, locus YNR052C, strain pop2, stronger effect = lower value 0.773 | S. cerevisiae deletion strains, locus YOL006C, strain TOP1, stronger effect = lower value 0.138 | S. cerevisiae deletion strains, locus YOR061W, strain CKA2, stronger effect = lower value 0.646 | S. cerevisiae deletion strains, locus YOR069W, strain VPS5, stronger effect = lower value 0.861 | S. cerevisiae deletion strains, locus YOR184W, strain ser1, stronger effect = lower value 0.729 | S. cerevisiae deletion strains, locus YPL055C, strain LGE1, stronger effect = lower value 0.268 | S. cerevisiae deletion strains, locus YPR163C, strain tif3, stronger effect = lower value 0.722 | S. cerevisiae deletion strains, locus YPR167C, strain met16, stronger effect = lower value 0.906 | S. cerevisiae deletion strains, strain wtn01, stronger effect = lower value 0.776 | S. cerevisiae strains, strain wild type, stronger effect = lower value 0.592
0.733 (active) and 1 (inactive): S. cerevisiae deletion strains, locus YMR263W, strain SAP30, stronger effect = lower value
0.65 (active) and 1.01 (inactive): S. cerevisiae deletion strains, locus YAL013W, strain DEP1, stronger effect = lower value
0.354 (active) and 0.987 (inactive): S. cerevisiae deletion strains, locus YJL095W, strain BCK1, stronger effect = lower value
0.132 (active) and 0.945 (inactive): S. cerevisiae deletion strains, locus YGR229C, strain SMI1, stronger effect = lower value
0.36 (active) and 0.998 (inactive): S. cerevisiae deletion strains, locus YJR075W, strain HOC1, stronger effect = lower value
